Laboratory results reported in PubChem BioAssay (NCI).
The panel holds about 83,000 compounds, 20% with a hit somewhere; the sample as a whole holds those more often.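 Note: values are percent growth. 100 is the growth of untreated cells, values between 100 and 0 indicate rising inhibition; between -100 and 0 indicates cell death.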 The source made the active and inactive calls. How the source made its calls: active means growth percent below 10; inactive means the rest.

Key:
Assay in all cases: NCI-60 one-dose screen, 48 h (100 = growth as untreated, 0 = no growth, -100 = all killed)
Details in all cases: 10 µM unless noted
SR leukemia = test system: SR leukemia
RPMI-8226 leukemia = test system: RPMI-8226 leukemia
OVCAR-8 ovarian = test system: OVCAR-8 ovarian
OVCAR-5 ovarian = test system: OVCAR-5 ovarian
OVCAR-4 ovarian = test system: OVCAR-4 ovarian
SK-OV-3 ovarian = test system: SK-OV-3 ovarian
IGROV1 ovarian = test system: IGROV1 ovarian
OVCAR-3 ovarian = test system: OVCAR-3 ovarian
HS 578T breast = test system: HS 578T breast
NCI/ADR-RES ovarian = test system: NCI/ADR-RES ovarian

Measured: growth

COc1ccc(Oc2nc(Nc3ccc(N4CCOCC4)cc3)ncc2NC(=O)Nc2cc(OC)cc(OC)c2)cc1
inactive: SR leukemia 50.7% | RPMI-8226 leukemia 54.3% | OVCAR-8 ovarian 18.4% | OVCAR-5 ovarian 60.9% | OVCAR-4 ovarian 54.5% | SK-OV-3 ovarian 57.4% | IGROV1 ovarian 37.8% | OVCAR-3 ovarian 18.3% | HS 578T breast 36.2% | NCI/ADR-RES ovarian 80.8%

COC(=O)c1cc(Br)ccc1O
inactive: SR leukemia 89.2% | RPMI-8226 leukemia 94.5% | OVCAR-8 ovarian 103% | OVCAR-5 ovarian 100% | OVCAR-4 ovarian 110% | SK-OV-3 ovarian 108% | IGROV1 ovarian 110% | OVCAR-3 ovarian 117% | HS 578T breast 117% | NCI/ADR-RES ovarian 107%

C[C@]1(O)CC(=O)[C@]2(O)C3=C(C=C[C@]2(O)C1)C(=O)c1c(O)cccc1C3=O
active: RPMI-8226 leukemia -0.202% | OVCAR-8 ovarian -12.6% | OVCAR-4 ovarian -97.9% | OVCAR-3 ovarian -32.8%
inactive: SR leukemia 10.5% | OVCAR-5 ovarian 38.8% | SK-OV-3 ovarian 98.8% | IGROV1 ovarian 27.1% | HS 578T breast 71.8% | NCI/ADR-RES ovarian 47.2%

CCN(CC)CCN1C(=O)c2cccc3c(/C=C/CN4C(=O)c5cccc6cccc(c56)C4=O)ccc(c23)C1=O
inactive: SR leukemia 38.6% | RPMI-8226 leukemia 26.5% | OVCAR-8 ovarian 92.1% | OVCAR-5 ovarian 94.4% | OVCAR-4 ovarian 102% | SK-OV-3 ovarian 112% | IGROV1 ovarian 90.1% | OVCAR-3 ovarian 108% | HS 578T breast 84.8% | NCI/ADR-RES ovarian 99.8%

CC1(C)CC(=O)c2c(nn(-c3ccc(Br)cc3)c2-c2cn(-c3ccccc3)nc2-c2cccnc2)C1
inactive: SR leukemia 112% | RPMI-8226 leukemia 72.5% | OVCAR-8 ovarian 97.6% | OVCAR-5 ovarian 106% | OVCAR-4 ovarian 84.5% | SK-OV-3 ovarian 82.5% | IGROV1 ovarian 93.9% | OVCAR-3 ovarian 99.7% | HS 578T breast 98.1% | NCI/ADR-RES ovarian 94%

COc1ccc(/C=C(/c2ccccc2)[N+](=O)[O-])c(OC)c1
active: SR leukemia 6.7% | RPMI-8226 leukemia 1.5% | OVCAR-5 ovarian -9.82% | IGROV1 ovarian -35.9% | OVCAR-3 ovarian -80.6% | NCI/ADR-RES ovarian -4.93%
inactive: OVCAR-8 ovarian 15.8% | OVCAR-4 ovarian 14.4% | SK-OV-3 ovarian 42.7% | HS 578T breast 46.1%

COC(=O)c1nc(-c2ccccc2)oc1S(=O)(=O)NCC(c1ccc(Cl)cc1)N1CCOCC1 (stereo not given)
inactive: OVCAR-8 ovarian 65% | OVCAR-5 ovarian 77.7% | OVCAR-4 ovarian 86.2% | SK-OV-3 ovarian 97% | IGROV1 ovarian 61.1% | OVCAR-3 ovarian 35.1% | HS 578T breast 85.8% | NCI/ADR-RES ovarian 97.9%
active: SR leukemia 1.88% | RPMI-8226 leukemia 7.86%

COc1ccc(/C=C/C(c2cc(OC)c(OC)c(OC)c2)n2ccnc2)cc1O (stereo not given)
inactive: RPMI-8226 leukemia 15.1% | OVCAR-8 ovarian 41% | OVCAR-5 ovarian 103% | OVCAR-4 ovarian 78.8% | SK-OV-3 ovarian 33.5% | IGROV1 ovarian 55.7% | HS 578T breast 32.1% | NCI/ADR-RES ovarian 45.7%
active: SR leukemia 6.18% | OVCAR-3 ovarian 4.86%

O=C(Nc1ccccc1O)c1ccc(CNC(=O)c2ccsc2Nc2ccnc(C(F)(F)F)c2)cc1
inactive: SR leukemia 22% | OVCAR-8 ovarian 18.4% | OVCAR-5 ovarian 44.3% | OVCAR-4 ovarian 47.3% | SK-OV-3 ovarian 49.1% | IGROV1 ovarian 31.9% | OVCAR-3 ovarian 21.6%
active: RPMI-8226 leukemia -1.09% | HS 578T breast 4.47% | NCI/ADR-RES ovarian 8.13%

CCN1C(=O)N(CC)C2C1N=C(SCc1ccc(Cl)cc1)N2/N=C/C=C/c1ccccc1OC (stereo not given)
inactive: SR leukemia 18.4% | RPMI-8226 leukemia 11.2% | OVCAR-8 ovarian 56.8% | OVCAR-5 ovarian 98.6% | OVCAR-4 ovarian 69.9% | SK-OV-3 ovarian 70.4% | IGROV1 ovarian 78.6% | OVCAR-3 ovarian 50.6% | HS 578T breast 57.3% | NCI/ADR-RES ovarian 26.4%

CCOC(=O)c1[nH]c2c(c1C)-c1[nH]c(=O)c(S(=O)(=O)c3ccccc3)cc1SC2
inactive: SR leukemia 39.4% [100 µM] | RPMI-8226 leukemia 33.3% [100 µM] | OVCAR-8 ovarian 25.3% [100 µM] | OVCAR-5 ovarian 89.6% [100 µM] | SK-OV-3 ovarian 59.8% [100 µM] | IGROV1 ovarian 48.7% [100 µM] | HS 578T breast 28.1% [100 µM] | NCI/ADR-RES ovarian 59.7% [100 µM]
active: OVCAR-4 ovarian 5.79% [100 µM] | OVCAR-3 ovarian -15.1% [100 µM]

COc1cc(-c2nc3cc(Cl)c(Cl)cc3[nH]2)ccc1OCC(=O)N=Nc1c(O)[nH]c2ccc(Cl)cc12
active: SR leukemia -30.7% | OVCAR-8 ovarian 2.5% | SK-OV-3 ovarian -5.3% | IGROV1 ovarian -0.308% | OVCAR-3 ovarian -94.3% | HS 578T breast -14%
inactive: RPMI-8226 leukemia 10.4% | OVCAR-5 ovarian 26.8% | OVCAR-4 ovarian 12.2% | NCI/ADR-RES ovarian 88.2%

CC1=CC(c2ccco2)=C2C(N)=NNC2N1 (stereo not given)
inactive: SR leukemia 94.2% | RPMI-8226 leukemia 106% | OVCAR-8 ovarian 97.7% | OVCAR-5 ovarian 87.7% | OVCAR-4 ovarian 92.6% | SK-OV-3 ovarian 101% | IGROV1 ovarian 86.9% | OVCAR-3 ovarian 104% | HS 578T breast 105% | NCI/ADR-RES ovarian 98.9%

O=C(CCCCCCN1CC(=O)N2[C@H](c3ccc(Cl)cc3)c3[nH]c4ccccc4c3C[C@@H]2C1=O)NO
inactive: SR leukemia 21.6% | RPMI-8226 leukemia 24.5% | OVCAR-8 ovarian 51.8% | OVCAR-5 ovarian 59.5% | OVCAR-4 ovarian 74.3% | SK-OV-3 ovarian 62.9% | IGROV1 ovarian 33.5% | OVCAR-3 ovarian 56.5% | HS 578T breast 63.7% | NCI/ADR-RES ovarian 90.2%

Cc1ccc(C2CC(c3nc(-c4ccc(Cl)cc4)oc3C)=NN2C(=O)c2ccncc2)cc1 (stereo not given)
inactive: SR leukemia 92.9% | RPMI-8226 leukemia 83.2% | OVCAR-8 ovarian 90.4% | OVCAR-5 ovarian 107% | OVCAR-4 ovarian 82.5% | SK-OV-3 ovarian 92.3% | IGROV1 ovarian 70.7% | OVCAR-3 ovarian 90.7% | HS 578T breast 83.1% | NCI/ADR-RES ovarian 88.1%

O=C(Nc1cc(Cl)ccc1O)c1cccc(Nc2ccnc(C(F)(F)F)c2)c1
active: RPMI-8226 leukemia 3.8%
inactive: SR leukemia 25% | OVCAR-8 ovarian 39.4% | OVCAR-5 ovarian 77.8% | OVCAR-4 ovarian 33.8% | SK-OV-3 ovarian 56.4% | IGROV1 ovarian 75.7% | OVCAR-3 ovarian 53.4% | HS 578T breast 60.4% | NCI/ADR-RES ovarian 15.2%

C#COc1cccc(Nc2ncnc3cc(NC(=O)[C@@H](C)Cl)ccc23)c1
inactive: OVCAR-8 ovarian 11.9% [6.25 µM] | OVCAR-5 ovarian 25% [6.25 µM] | OVCAR-4 ovarian 52.8% [6.25 µM] | HS 578T breast 17.4% [6.25 µM]
active: SR leukemia 1.44% [6.25 µM] | RPMI-8226 leukemia -6.79% [6.25 µM] | SK-OV-3 ovarian -5.9% [6.25 µM] | IGROV1 ovarian 8.48% [6.25 µM] | OVCAR-3 ovarian -6.96% [6.25 µM] | NCI/ADR-RES ovarian 6.35% [6.25 µM]

CCCCNc1cc(-c2cn[nH]c2-c2cc(C)cc(OC)c2)nc(-c2cccnc2)n1
inactive: SR leukemia 60.1% | RPMI-8226 leukemia 83.1% | OVCAR-8 ovarian 80.2% | OVCAR-5 ovarian 85.3% | OVCAR-4 ovarian 73.8% | SK-OV-3 ovarian 97.1% | IGROV1 ovarian 115% | OVCAR-3 ovarian 98.8% | HS 578T breast 97.6% | NCI/ADR-RES ovarian 89.8%

CCNc1nc(O)c(/C=C2\C=Nc3ncccc32)s1
active: SR leukemia 0.377% | OVCAR-8 ovarian 6.27% | OVCAR-5 ovarian 8.67% | SK-OV-3 ovarian -10.3% | OVCAR-3 ovarian -2.07% | HS 578T breast -15.1%
inactive: RPMI-8226 leukemia 29.1% | OVCAR-4 ovarian 19.5% | IGROV1 ovarian 21.7% | NCI/ADR-RES ovarian 29.7%

COc1ccc(-c2n[nH]c(=O)c3nc(NC(=S)Nc4ccc(Oc5ccccc5)cc4)sc23)cc1
inactive: SR leukemia 81.6% | RPMI-8226 leukemia 82.8% | OVCAR-8 ovarian 86.5% | OVCAR-5 ovarian 104% | OVCAR-4 ovarian 95% | SK-OV-3 ovarian 94.9% | IGROV1 ovarian 104% | OVCAR-3 ovarian 105% | HS 578T breast 97.7% | NCI/ADR-RES ovarian 108%

O=C1NC(=O)/C(=C/c2c(-c3ccccc3)nc3sc(COc4ccccc4)nn23)S1
inactive: SR leukemia 90.2% | RPMI-8226 leukemia 84.4% | OVCAR-8 ovarian 105% | OVCAR-5 ovarian 115% | OVCAR-4 ovarian 93.4% | SK-OV-3 ovarian 105% | IGROV1 ovarian 112% | OVCAR-3 ovarian 110% | HS 578T breast 105% | NCI/ADR-RES ovarian 100%

COc1ccccc1C(=O)Nc1cccc(NC(=O)c2ccoc2C)c1
inactive: SR leukemia 15.5% | RPMI-8226 leukemia 20.7% | OVCAR-8 ovarian 40.4% | OVCAR-5 ovarian 85.3% | OVCAR-4 ovarian 77.7% | SK-OV-3 ovarian 66.1% | IGROV1 ovarian 41.6% | OVCAR-3 ovarian 15% | HS 578T breast 40.2%
active: NCI/ADR-RES ovarian 9.85%

O=C(Nc1ncccc1OCc1ccccc1)NC1CCCCCC1
inactive: SR leukemia 61.5% | RPMI-8226 leukemia 68.1% | OVCAR-8 ovarian 104% | OVCAR-5 ovarian 95% | OVCAR-4 ovarian 84.6% | SK-OV-3 ovarian 110% | IGROV1 ovarian 89.1% | OVCAR-3 ovarian 89.1% | HS 578T breast 105% | NCI/ADR-RES ovarian 89.7%

C=C(C)[C@@H]1CC[C@]2(C)[C@H](CC=C3[C@@H]4CC(C)(C)CC[C@]4(CO)CC[C@]32C)[C@@]1(C)CCCN
active: SR leukemia -52.1% | RPMI-8226 leukemia -47.5% | OVCAR-8 ovarian -85.1% | OVCAR-4 ovarian -21.8% | IGROV1 ovarian 8.73% | OVCAR-3 ovarian -42%
inactive: OVCAR-5 ovarian 26% | SK-OV-3 ovarian 82.8% | HS 578T breast 43.4% | NCI/ADR-RES ovarian 49.1%

COc1ccc(C[n+]2c3ccccc3n3c4ccc(N)cc4ccc32)c(OC)c1OC
inactive: SR leukemia 41.2% | RPMI-8226 leukemia 15.1% | OVCAR-8 ovarian 46.8% | OVCAR-5 ovarian 99.6% | OVCAR-4 ovarian 55.5% | SK-OV-3 ovarian 70% | IGROV1 ovarian 73.9% | OVCAR-3 ovarian 50.9% | HS 578T breast 43.5% | NCI/ADR-RES ovarian 103%

CS(=O)(=O)c1ccc(NC(=O)c2ccccc2)nc1
inactive: SR leukemia 76.8% | RPMI-8226 leukemia 100% | OVCAR-8 ovarian 107% | OVCAR-5 ovarian 108% | OVCAR-4 ovarian 115% | SK-OV-3 ovarian 94.1% | IGROV1 ovarian 111% | OVCAR-3 ovarian 110% | HS 578T breast 98.1% | NCI/ADR-RES ovarian 110%
